Nrf2 inh: Nrf2 qHTS screen for inhibitors; Potency, µM (doses to about 46 µM), for the others: at the highest dose activity change, negative = inhibition, hits mostly inhibitors; AID 504444, 2011; A549 ARE-Fluc reporter, luciferase luminescence, 18-24 h; 360,000 compounds, 2.1% hits; note: potency is the fitted concentration of half-maximal effect; % is set by controls: 0 for no effect and ±100 for the full control effect; nearly all actives have a fitted effect of over 60% in size
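Cells were seeded and rested 2 h, then exposed to compounds for 18-24 h. CellTiter-Fluor was read first as a viability measure. BugLite was added 15 min before the final luminescent read of ARE-luciferase activity in A549 cells.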
A549 tox: Nrf2 qHTS screen for inhibitors: counterscreen for cytotoxicity. Potency, µM (series often up to 46 µM), for the others: at the highest dose activity change, negative = cytotoxicity, actives largely listed as inhibitors. A549 ARE-Fluc cells, CellTiter-Fluor viability, 18-24 h. 390,000 compounds, 0.16% hits; note: potency is the fitted concentration of half-maximal effect; % is set by controls: 0 for no effect and ±100 for the full control effect
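Cytotoxicity counterscreen: CellTiter-Fluor fluorescence was measured in A549 ARE_Fluc cells after 18-24 h of compound exposure in a concentration series. The subsequent BugLite luminescent read reports ARE-luciferase activity.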
ClpP mod: qHTS Assay for Activators of ClpP | ATP-dependent Clp protease proteolytic subunit (Bacillus subtilis (strain 168)), P80244 | purified B. subtilis ClpP, FRET peptide cleavage, 20 min | Potency, µM (doses to about 57.5 µM), for the others: at the top dose activity change, negative = active | 340,000 compounds, 1.9% hits; active = well fitted falling curve with a large enough effect; inconclusive = small, poorly fitted or top-dose-only effect; inactive = no such curve, though single readings can be large or run the other way; note: potency is the fitted concentration of half-maximal effect; the source files actives as falling curves though it sought activators and does not explain the sign; nearly all actives have a fitted effect of over 65% in size
Target sequence (P80244 whole entry, looked up): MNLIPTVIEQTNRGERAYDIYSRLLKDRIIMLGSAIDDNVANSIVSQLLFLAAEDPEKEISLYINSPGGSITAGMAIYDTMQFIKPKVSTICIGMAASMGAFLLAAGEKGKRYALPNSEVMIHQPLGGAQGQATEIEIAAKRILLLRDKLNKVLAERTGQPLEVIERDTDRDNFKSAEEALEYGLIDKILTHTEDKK
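Buffer: 100 mM Tris/HCl pH8, 100 mM KCl, 0.05% low protease BSA, 2.5% glycerol, 0.01% Tween-20. ClpP 10 microg/mL final; 20 min RT; delta FRET normalized to ADEP and DMSO controls.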
miR-21 act: qHTS Assay for Modulators of miRNAs and/orActivators of miR-21. 340,000 tested, under 10 active. Potency, µM (highest dose often 38.3 µM), inactives show top-dose activity change, positive = activation, most hits filed as activators. HeLa miR-21 FLuc reporter, luciferase, 48 h;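 note: % of control where 0% means no effect; miR-21 action dims this reporter so a rising signal means less miR-21 action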
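Using DMEM plus 10% FBS, HeLa miR-21-FLuc cells are incubated with test compounds (final up to about 40uM) for 48 hours; firefly luciferase signal is then imaged following reagent-mediated lysis.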
TCR act: Activators of T cell receptors: qHTS campaign; primary human leukocytes, anti-CD3, IL-2 HTRF, 48 h; Potency, µM (doses to about 9.22 µM), inactives show top-dose activation of IL-2 secretion, usual class: activators; 330,000 tested, under 10 active; note: % of control where 0% means no effect
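48 hr co-incubation of compounds, a-CD3 beads and primary human leukocytes; IL-2 quantified homogeneously by HTRF with anti-IL-2 K and d2 conjugates.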
Nrf2 activator: qHTS of Nrf2 Activators | AREc32 ARE-luciferase reporter (MCF7-derived line), luminescence, 24 h | Potency, µM (doses to about 46.1 µM), for inactives: at the highest dose activation, actives largely listed as activators | 410,000 compounds, 0.31% hits; note: potency is the fitted concentration of half-maximal effect; % of control where 0% means no effect; nearly all actives have a fitted effect of over 65% in size
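ARE-driven firefly luciferase activity in AREc32 cells measured after a 24 hr compound exposure at 37 deg C, using Steady-Glo reagent and a 30 min room-temperature hold.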
Numbers without * were called inactive; ! = not active in a repeat; [ ] = dose if it differs, or a comment. Rows were chosen to be rich in hits. Some 3.7% of all compounds tested hit in one or more screens of this group. Unless noted, calls come from the whole dose curve; as a rule, active = well fitted curve in the direction sought with a large enough effect; inconclusive = small, poorly fitted or top-dose-only effect, or another doubt; inactive = no such curve, though single readings can be large; an effect the other way counts as inactive or inconclusive.

`Nc1[nH]c(=S)[nH]c(=O)c1N` gave ClpP mod -5%.
For CCOc1ccc(S(=O)(=O)NCc2cccnc2)cc1NC(=O)c1ccccc1F the results were Nrf2 inh -4%, A549 tox -15%, ClpP mod -3%, miR-21 act 9%, TCR act -1% and Nrf2 activator -1%.
For COc1ccc(CN(Cc2ccccc2)C(=O)c2ccno2)cc1COc1ccc(NC(C)=O)cc1 the results were Nrf2 inh -2%, A549 tox 7% and ClpP mod -1%.
Screening Cc1ccc(S(=O)(=O)C2(S(=O)(=O)c3ccc(C)cc3)CC2)cc1 returned Nrf2 inh 23µM*, A549 tox -15%, ClpP mod -2%, miR-21 act 7%, TCR act 5% and Nrf2 activator 3%.
`CCN(CC)c1cc2c(cc1F)c(=O)c(S(=O)(=O)c1ccc(C)cc1)cn2Cc1ccc(F)cc1` gave Nrf2 inh 2%, A549 tox 1%, ClpP mod 13µM*, miR-21 act -5% and Nrf2 activator 0%.
`Cc1ccc(OCc2cc(C(=O)N3CCCCCCC3)no2)cc1C` gave Nrf2 inh inconclusive, A549 tox 0%, ClpP mod 2%, miR-21 act -31%, TCR act 0% and Nrf2 activator 3%.
Cc1ccc(-c2cc3nc(C)cc(NCc4ccco4)n3n2)cc1 was read as Nrf2 inh inconclusive, A549 tox 3%, ClpP mod 28µM*, miR-21 act -45% and Nrf2 activator 4%.
For N#Cc1nc(-c2cccs2)oc1N1CCN(c2ccccc2)CC1 the results were A549 tox 7%, ClpP mod 28µM*, miR-21 act -5% and Nrf2 activator 0%.
Screening Cc1ccc2[nH]c3c(c2c1)CCC3=O returned Nrf2 inh 5%, A549 tox -2%, ClpP mod 25µM*, miR-21 act -14%, TCR act 2% and Nrf2 activator 4%.
O=c1c2c(nc(NCCO)n1CC1CCCCC1)-c1ccccc1CC21CCCC1 was read as Nrf2 inh inconclusive, A549 tox inconclusive, ClpP mod 28µM*, miR-21 act 15%, TCR act 8% and Nrf2 activator 4%.
For N#Cc1cc2sc3nnc(-c4ccncc4)n3c2cc1C#N the results were Nrf2 inh 6.5µM*, A549 tox -26%, ClpP mod -27%, miR-21 act 13%, TCR act 0% and Nrf2 activator inconclusive.
For CCC(c1nc2ccccc2[nH]1)n1c(-c2ccnc(Cl)c2)nc2ccccc21 (stereo unspecified) the results were ClpP mod -12%.
Screening COc1c(C)cccc1C(=O)Nc1ccc(Cl)c(-c2nc3cc(C)ccc3o2)c1 returned Nrf2 inh 5%, A549 tox -1%, ClpP mod 25µM*, miR-21 act 14% and Nrf2 activator 5%.
O=C(Cn1nc(-c2ccccc2Cl)ccc1=O)Nc1ccc(Br)cc1 was read as Nrf2 inh 2%, A549 tox 1%, miR-21 act -1%, TCR act 6% and Nrf2 activator -1%.
Screening O=C(OCC#CCSc1nnc(-c2cccc3ccccc23)o1)c1cccs1 returned Nrf2 inh inconclusive, ClpP mod 28µM*!, miR-21 act -18%, TCR act 1% and Nrf2 activator 4%.
Screening Cc1ccc(-c2nc3cc(Cl)ccc3o2)cc1 returned Nrf2 inh inconclusive, A549 tox 4%, ClpP mod 35µM*, miR-21 act -57%, TCR act -8% and Nrf2 activator 5%.
`COc1ccc(C(c2nnnn2C2CCCC2)N2CCC(C)CC2)c(OC)c1` (stereo unspecified) gave A549 tox 0%, ClpP mod 18µM*, miR-21 act -5%, TCR act 2% and Nrf2 activator 2%.
For O=C1c2ccc3c4c(ccc(c24)C(=O)N1NC(=O)C(F)(F)F)CC3 the results were Nrf2 inh 14%, A549 tox -7%, ClpP mod 35µM*, miR-21 act -6%, TCR act 6% and Nrf2 activator -1%.
For CCOc1ccc(NC(=O)[C@@H]2CCC(=O)N2C2OC(=O)c3ccccc32)cc1 (stereo partly specified) the results were Nrf2 inh 9%, A549 tox -4%, ClpP mod 3%, miR-21 act 1%, TCR act -3% and Nrf2 activator 1%.
COc1cc(OC)c(NC(=O)NCCn2nnc3cc(S(=O)(=O)N(C)C)ccc32)cc1Cl was read as A549 tox -1%, ClpP mod 3%, miR-21 act 0% and Nrf2 activator -1%.
N#Cc1ccc(C(=O)Nc2ccn(-c3ccccc3)n2)cc1 was read as Nrf2 inh 23µM*, A549 tox -18%, miR-21 act 13%, TCR act -5%[46.1 µM] and Nrf2 activator 3%.
`COc1cc2c(C(=O)N(C)c3ccc(F)cc3)cn(C)c(=O)c2cc1OC` gave Nrf2 inh 14%, A549 tox 2%, ClpP mod -1%, miR-21 act -1%, TCR act 0% and Nrf2 activator 0%.
Screening NC(=S)NN=C1c2cc(OCCN3CCOCC3)ccc2-c2ccc(OCCN3CCOCC3)cc21 returned Nrf2 inh 16µM*, A549 tox 16µM*, miR-21 act inconclusive, TCR act 4% and Nrf2 activator -2%.
For Cc1ccc(-n2c(=O)c3sccc3n(Cc3cc(=O)n4ccccc4n3)c2=O)cc1 the results were Nrf2 inh 8%, A549 tox -4%, ClpP mod 32µM*!, miR-21 act -14%, TCR act -2%[46.1 µM] and Nrf2 activator 3%.
Screening CC(=O)N1CCCc2cc(S(=O)(=O)N3CCCC(C(=O)N4CCN(c5ccccc5)CC4)C3)ccc21 (stereo unspecified) returned Nrf2 inh 13µM*, A549 tox -6%, ClpP mod 0%, miR-21 act inconclusive, TCR act 1% and Nrf2 activator 0%.
`Cc1ccc(-c2noc(CCC(=O)NCCN3CCN(Cc4ccccc4)CC3)n2)cc1` gave A549 tox -1%, ClpP mod 28µM*, miR-21 act 17%, TCR act 0% and Nrf2 activator -1%.
